MEKK2wt PB1 HTS – raises or lowers MEK5 binding to wildtype human MEKK2 PB1 domain. AID 1531. binding response (% of control), % at 10 µM. hit rate 1.1% among 290,000. Q9Y2U5. bead flow cytometry, Alexa488-MEK5 binding to MEKK2 WT; actives lie on both sides; in the data active = binding response below about 67% or above about 130%
MEKK3 PB1 HTS – MEKK3-MEK5 PB1 interaction, increase or decrease; Q99759; bead-based flow cytometry, Alexa488-MEK5 binding to MEKK3; actives lie on both sides; 0 = blocked by unlabeled MEK5, 100 = vehicle; binding response (% of control), % at 10 µM; hit rate 1.4% among 290,000; AID 1529;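 active = binding response more than 3 SD above or below the average of its plate-row segment, actives on both sides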;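 also: Alexa488 bead fluorescence after subtracting the streptavidin-only scavenger bead signal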
UBC13 inh – inhibitors of human UBC13 polyubiquitin chain formation | hit rate 0.47% among 330,000 | TR-FRET | inhibition, % at 20 µM | AID 485273; in the data active = inhibition above about 45%, passing the limit was not always enough
Target sequence (P61088 whole entry, looked up): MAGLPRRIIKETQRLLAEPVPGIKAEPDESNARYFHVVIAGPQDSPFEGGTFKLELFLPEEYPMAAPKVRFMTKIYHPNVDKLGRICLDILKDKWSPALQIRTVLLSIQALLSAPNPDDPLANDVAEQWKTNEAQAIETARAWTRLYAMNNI
MEKK2 mut-MEK5 – signal of MEK5 binding to mutant human MEKK2 PB1 domain; bead flow cytometry, Alexa488-MEK5 binding to MEKK2 mutant; percent response, % at 10 µM; hit rate 0.35% among 290,000; in the data active = percent response above about 24%, passing the limit was not always enough
Rce1 inh – inhibitors of yeast Ras-converting enzyme | Q03530 | yeast membranes, quenched prenylated peptide cleavage fluorescence | calls only | hit rate 0.27% among 290,000 | AID 2563;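 active = fall in fluorescence gain of 50% or more versus controls, with final raw signal at or below 3038400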;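 also: plate controls were neutral control wells for no effect and wells lacking membranes for full effect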
Target sequence (Q03530 whole entry, looked up): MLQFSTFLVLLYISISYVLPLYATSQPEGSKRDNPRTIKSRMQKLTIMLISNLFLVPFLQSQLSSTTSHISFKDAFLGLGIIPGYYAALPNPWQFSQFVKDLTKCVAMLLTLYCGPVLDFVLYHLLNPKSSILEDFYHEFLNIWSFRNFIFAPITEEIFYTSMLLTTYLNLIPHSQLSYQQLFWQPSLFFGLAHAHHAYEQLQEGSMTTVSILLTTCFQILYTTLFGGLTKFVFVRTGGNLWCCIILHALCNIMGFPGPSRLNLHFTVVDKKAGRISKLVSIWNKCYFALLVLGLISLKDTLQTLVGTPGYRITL
MEKK2wt confirm – raises or lowers MEK5 binding to wildtype human MEKK2, retest; shares compounds with MEKK3 PB1 HTS; bead flow cytometry, Alexa488-MEK5 binding to MEKK2 WT; actives lie on both sides; binding response (% of control), % at 10 µM; hit rate 2.4% among 5,900; in the data active = binding response below about 16% or above about 210%; inactive = in between
MEKK2mut confirm – signal of MEK5 binding to mutant human MEKK2, retest; shares compounds with MEKK3 PB1 HTS; percent response, % at 10 µM; hit rate 2% among 5,900; bead flow cytometry, Alexa488-MEK5 binding to MEKK2 mutant; in the data active = percent response mostly above about 71%, no sharp cut-off; inactive = mostly below about 38%;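 also: higher means compound restores mutant binding toward wildtype level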
MEKK3 confirm – MEKK3-MEK5 PB1 inhibition, single concentration confirmation. shares compounds with MEKK3 PB1 HTS. bead flow cytometry, Alexa488-MEK5 binding to MEKK3; hits give low values. binding response (% of control), % at 10 µM. hit rate 1.8% among 5,900;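 active = binding response below 72% of control, or above a set upper limit, though filed actives all read lower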;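 also: 100% = DMSO only wells and 0% = binding blocked by excess unlabeled MEK5; lower values mean stronger disruption of MEK5 binding to MEKK3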
An asterisk follows results filed as active; i = inactive; · = no result shown; [ ] = remark or other dose. Hits are enriched below; roughly 2.5% of the tested compounds scored in any of these assays.

SMILES	MEKK2wt PB1 HTS	MEKK3 PB1 HTS	UBC13 inh	MEKK2 mut-MEK5	Rce1 inh	MEKK2wt confirm	MEKK2mut confirm	MEKK3 confirm
CCOC(=O)c1ccc(N/C=C\C(=O)c2cccc(OC)c2)cc1	114.0	201.0*	-22.1	1.0	i	107.0	6.0	103.0
C=CCOc1ccc(/C=N/N2C(=O)C(CC(=O)Nc3ccc(F)cc3F)SC2=NC)cc1 (configuration not stated)	101.0	128.0*	4.5	0.0	i	102.0	0.0	106.0
Cc1cccc(NC(=O)CCC(=O)N2CCOCC2)n1	·	·	1.1	·	·	·	·	·
COc1cccc(OCc2cc(C(=O)N(C)CCOc3ccc(C)cc3)no2)c1	92.0	96.0	3.2	-2.0	i	·	·	·
CCN(CCn1cccn1)C(=O)CCc1nnc(CCc2ccccc2OC)o1	90.0	97.0	-13.4	-11.0	i	·	·	·
COc1ccccc1CCc1nnc(CCC(=O)NC(C)Cc2cccnc2)o1 (configuration not stated)	55.0	47.0*[inhibitor]	-12.9	-16.0	i	101.0	3.0	105.0
Cc1cc(Nc2ncc(Cl)cc2Cl)n(-c2ccccc2)n1	108.0	139.0*	-1.8	1.0	i	110.0	6.0	104.0
Cc1cccc(C(=O)N[C@H](C(=O)Nc2nc3ccccc3[nH]2)C(C)C)c1	120.0	132.0*	0.8	5.0	·	99.0	-5.0	102.0
O=C(CN1CCOCC1)Nc1ccccc1Sc1ccc(Cl)cc1	103.0	129.0*	6.7	0.0	·	98.0	-7.0	100.0
Cc1cccc(NC(=O)CSc2nc3ccccc3c(=O)n2CC2CCCO2)c1 (configuration not stated)	·	·	4.3	·	·	·	·	·
CCCCC1(CC(=O)OC)C(=O)N(c2ccccc2)N(c2ccccc2)C1=O	107.0	138.0*	4.2	2.0	i	102.0	-6.0	103.0
CC(=O)CC(=O)Nc1ccc(Nc2ccccc2)cc1	97.0	100.0	-3.7	-2.0	i	·	·	·
COc1ccc(-c2cc(C(=O)Nc3cc(Br)ccc3O)no2)cc1	103.0	105.0	-1.5	7.0	i	·	·	·
O=[N+]([O-])c1cc(CN2CCC(O)CC2)ccc1Cl	93.0	94.0	-11.0	-6.0	i	·	·	·
CCN(CC)c1cc(C)c(C#N)c2nc3ccccc3n12	93.0	88.0	-1.3	2.0	i	·	·	·
Cc1nnc(C)n1N	-3.0*[inhibitor]	101.0	-5.5	-4.0	i	94.0	-19.0	93.0
N#Cc1ccc(C(=O)NCC2CCCCC2)cc1	104.0	103.0	11.4	3.0	i	·	·	·
CCn1cc(C(=O)NCCc2ccccc2)c(=O)c2cc(F)c(N3CCN(C)CC3)cc21	115.0	101.0	11.8	5.0	i	·	·	·
Cc1ccc(C(=O)NCC(=O)OC(C)C(=O)Nc2ccc(N(C)C)cc2)s1 (configuration not stated)	50.0	49.0*[inhibitor]	-17.7	-15.0	i	113.0	10.0	108.0
CCNC(=S)N(CCc1c(C)[nH]c2ccc(Cl)cc12)Cc1cccnc1	127.0	106.0	14.1	29.0*	i	118.0	10.0	104.0
CCN(Cc1ccccc1)C(=O)c1ccc(Cl)cc1[N+](=O)[O-]	96.0	99.0	9.2	4.0	i	·	·	·
Cc1cc(NC(=O)c2cc(-c3ccccc3)on2)n(-c2ccccc2)n1	101.0	106.0	-4.2	3.0	i	·	·	·
NC1=NC[C@@H](Cc2ccc(O)cc2)N1CCc1cccc(F)c1	100.0	99.0	8.5	3.0	i	·	·	·
O=C(NC1=NCCS1)c1cc(-c2cccc(Br)c2)nc2ccccc12	115.0	148.0*	11.3	11.0	i	110.0	7.0	100.0
C[N+](C)(C)C/C=C1/COCO1	120.0	117.0	6.8	27.0*	i	111.0	13.0	108.0

Source: PubChem BioAssay
